Screening data (PubChem BioAssay)
A selection: hits, their analogues and other compounds. The true share with any hit is near 13%.
HADH2 inh = HADH2 (human) dehydrogenase inhibition; AID 886; Potency, µM (top dose mostly 57.1 µM), hits mostly inhibitors; Q99714; 73,000 compounds, 3.4% hits; recombinant HADH2, NADH fluorescence, beta-hydroxybutyryl-CoA; further: nearly all actives have a fitted effect of over 60% in size
Target sequence (Q99714 whole entry, looked up, one chain of several): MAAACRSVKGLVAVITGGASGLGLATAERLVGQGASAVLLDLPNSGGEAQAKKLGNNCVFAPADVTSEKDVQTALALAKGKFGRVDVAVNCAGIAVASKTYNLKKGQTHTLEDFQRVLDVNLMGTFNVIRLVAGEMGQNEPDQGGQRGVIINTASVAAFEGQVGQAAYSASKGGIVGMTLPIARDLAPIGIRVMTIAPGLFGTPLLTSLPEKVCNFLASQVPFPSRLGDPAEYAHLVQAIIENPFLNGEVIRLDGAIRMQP
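Read-out: 360 nm excitation, 450 nm emission, kinetic over 4 min. Conditions: His-tagged human HADH2 20 nM, pH 9.0 Tris with Tween-20, 1 mM NAD+, 90 uM beta-hydroxybutyryl-CoA.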
AID923 = qHTS Assay for Allosteric/Competitive Inhibitors of Caspase-1: Spectroscopic Profiling in AFC Spectral Region | compound fluorescence, AFC spectral region (405/520 nm) | Potency, µM (doses to about 57.5 µM), most hits filed as activators | 75,000 compounds, 1.1% hits
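Titrations up to 57 uM read every 20 sec for 3 min (405/520 nm) with 50 nM caspase 1 and 5 uM Ac-WEHD-AFC, pH 7.5 HEPES buffer. Fluorescence-vs-time intercept gave baseline, scaled against on-plate AFC standard.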
4-MU autofl = compounds fluorescent in 4-MU spectral region. compound autofluorescence, 340/450 nm, 4-MU equivalents; active compounds read high. max dye-equivalent concentration, M. AID 589. 59,000 compounds, 11% hits; in the data active means max dye-equivalent concentration above about 10 nM; inconclusive means mostly about 1.1 nM to 9.6 nM
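Compounds in 100 mM Tris, pH 8.0, sat 15 min at room temperature before fluorescence was read at 340 nm excitation/450 nm emission; a per-plate six-point 4-MU standard curve converted signals to dye-equivalent concentration at each compound concentration.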
HSD17B inhib = HSD17B dehydrogenase inhibition | Q99714 | recombinant HSD17B10, NADH fluorescence kinetic | Potency, µM (top dose mostly 57.1 µM), actives largely listed as inhibitors | 75,000 compounds, 7.6% hits | AID 893;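 further: the protocol describes HADH2 (HSD17B10) and not the HSD17B4 of the title; nearly all actives have a fitted effect of over 70% in size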
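Enzyme plus compound, 15 min room temperature; substrate mix added (NAD+ 1 mM, beta-hydroxybutyryl-CoA 90 uM final); plates read kinetically for NADH fluorescence. HADH2 was His-tagged, E. coli-derived, 20 nM.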
A350 autofl = compound fluoresces in the Alexa 350 spectral region. Compound autofluorescence, 340/450 nm, Alexa 350 dye-equivalents; active compounds read high. max dye-equivalent concentration, M. 59,000 compounds, 11% hits. AID 590; in the data active means max dye-equivalent concentration above about 10 nM; inconclusive means mostly about 1.1 nM to 9.6 nM
A number is an active result; i = inactive; ? = inconclusive; nt = not tested or not shown; [ ] = dose if it differs, or a comment. Unless noted, the call rests on the fitted dose curve; in most records, active means well fitted curve in the direction sought with a large enough effect; inconclusive means small, poorly fitted or top-dose-only effect, or another doubt; inactive means no such curve, though single readings can be large; an effect the other way counts as inactive or inconclusive.

SMILES	HADH2 inh	AID923	4-MU autofl	HSD17B inhib	A350 autofl
CCCCCNc1nc(N2CCCC2)c2c(c1C#N)CCN(C)C2	nt	nt	4.6e-08M	nt	5.3e-08M
Cn1cccc1C(=O)N1CCC2(CC1)CN(C(=O)Nc1cccc(C#N)c1)C2	i	i	i	i	i
C/C=C\C1=C(CO)C(=O)[C@@H]2OC2C1=O (stereo not given in full)	4µM	i[11.5 µM]	nt	?	nt
COc1cccc(N(C(C)=O)c2nc(C)cc(C)c2C#N)c1	i	i	2e-08M	i	2.1e-08M
Cc1cc(N)n2nc(-c3ccccc3)cc2n1	i	i	nt	i	nt
CC1=CC=CC2=NC(=O)CC(C)(C(=O)N(CC(=O)NC(C)C)C3CCCC3)N12 (stereo not given)	32µM	i	1e-06M	25µM	9.7e-07M
Cc1ccccc1-c1cc(Nc2ccc(F)cc2)ncn1	i	i	i	i	i
CCOC(=O)c1ccc(-n2c(N)c(C(=O)NCc3ccco3)sc2=S)cc1	3.2µM	i	i	i	i
C=CCn1c(NCCO)nc2sc3c(c2c1=O)CCC3	i	i	nt	i	nt
COc1ccccc1-c1cc(C(F)(F)F)nc(S(=O)(=O)CCCC(=O)N2CCCCC2C)n1 (stereo not given)	?	i	6.2e-08M	i	4.4e-08M
O=C(c1cccs1)N1CCCC(c2ccccc2)C1 (stereo not given)	i	i	i	i	i
CN(Cc1ccccc1)Cn1ccnc1	i[11.4 µM]	i[11.5 µM]	i	i[11.4 µM]	i
O=C(O)C1CC(=O)N(C2CCCCCC2)C1 (stereo not given)	i	i	i	i	i
Cn1c(=O)c2cc(S(=O)(=O)N3CCOCC3)ccc2n(C)c1=O	i	i	i	i	i
CC12CCC(C(=O)N3CCc4ccccc43)(CC1=O)C2(C)C (stereo not given)	i	i	i	i	i
COc1ccccc1-c1cc(C(F)(F)F)nc(S(=O)(=O)CCCC(=O)NC(C)C)n1	i	i	6.8e-08M	i	6.4e-08M
COc1ccc(-c2cc(NCCc3ccncc3)n3ncnc3n2)cc1	?	i	i	?	i
CCOc1ccccc1C(=O)N(C)Cc1cc2ccccc2[nH]c1=O	i	i	i	?	i
O=C(SCc1cccc2ccccc12)c1ccc(Cl)cc1	i[11.4 µM]	i[11.5 µM]	i	i[11.4 µM]	i
CC(CNC(=O)c1cncc(O)c1)NC(=O)c1cncc(O)c1 (stereo not given)	i	i	i	?	i
CC1Cn2c(nc3sc4c(c3c2=O)CCC4)N1CCO (stereo not given)	i	i	2.7e-08M	32µM	2.7e-08M
O=C(c1cccc(F)c1)N1CCC2(CC1)CN(c1ccncc1)C2	i	i	i	i	i
O=c1c(-c2cccc(Cl)c2)nc2cncnc2n1Cc1ccccc1	i	i	i	i	i
CCCCn1c(=O)n(C)c(=O)c2c3c(sc21)COC(C)(C)C3	nt	nt	1.9e-08M	nt	2.4e-08M
CC(CSc1nc2ccccc2s1)Cn1c(N2CCCC2)nc2c1c(=O)[nH]c(=O)n2C (stereo not given)	i	i	7.1e-08M	i	9.1e-08M
SMILES	HADH2 inh	AID923	4-MU autofl	HSD17B inhib	A350 autofl
COC(=O)c1[nH]c2cccc(Cl)c2c1NC(=O)CN1CCN(CCO)CC1	i	i	i	25µM	?
Nc1nc(-c2ccccc2)cc(C(F)(F)F)n1	i	i	?	32µM	?
CCCCCn1c(=O)c(C(=O)OCC)c(O)c2ccccc21	i	i	i	i	?
O=C(O)/C=C\C(=O)Nc1ncn[nH]1	i[11.4 µM]	i[11.5 µM]	i	i[11.4 µM]	i
COc1nc(-c2ccc(Cl)cc2)ccc1-c1noc(-c2ccco2)n1	?	i	?	i	?
CC(C)CN1CCC2(CC1)CCN(C(=O)c1cccc(F)c1)CC2	i	i	i	i	i
Cc1ccccc1NC(=O)CSc1nc2c(c(-c3ccco3)c1C#N)CCCC2	i	i	?	i	?
COCCc1ccc(OC[C@H](O)CNC(C)C)cc1	i	i	i	i	i
CC1=CC2=NC(=O)CC(C)(C(=O)N(CC(=O)NC(C)(C)C)C3CCCC3)N2C=C1 (stereo not given)	?	i	4e-08M	25µM	4e-08M
COc1cc2nc(-c3ccc(Br)o3)oc(=O)c2cc1OC	i	i	3.7e-08M	?	4.6e-08M
C=CCN1C(=O)C(O)(CC(=O)c2ccc(-n3cccc3)cc2)c2ccccc21 (stereo not given)	i	i	i	32µM	i
C=CCOc1ccc(CN(C)CC(=O)N(CC(C)C)c2c(N)n(CC(C)C)c(=O)[nH]c2=O)cc1	i	i	?	i	1.3e-08M
CCCCCn1c(=O)[nH]c2cc(C(=O)NCCCN(CC)CC)ccc2c1=O	i	i	4.5e-08M	25µM	4.5e-08M
Cc1sc(N)c(C(=O)c2cccc(C(F)(F)F)c2)c1C	i	i	nt	?	nt
CCOC(=O)c1cnc2c(C(=O)OC)cccc2c1NCc1ccco1	?	i	3.7e-08M	32µM	3.9e-08M
O=C1NC(c2cccs2)Nc2sc3c(c21)CCCC3 (stereo not given)	i	i	4.5e-08M	?	4.2e-08M
CCOc1cc(C2Nc3ccccc3C(=O)N2c2ccccc2OC)ccc1O (stereo not given)	nt	nt	2.6e-07M	nt	3e-07M
Oc1ccc(Cl)cc1C=Nc1cnc2ccccc2c1	i[11.4 µM]	i[11.5 µM]	1.6e-07M	4µM	1.8e-07M
CCCCCn1c(=O)[nH]c2cc(C(=O)NCc3ccc4c(c3)OCO4)ccc2c1=O	i	i	1.3e-08M	?	1.2e-08M
O=C(O)c1cc(C(=O)O)nc(C(=O)O)c1	i[11.4 µM]	i[11.5 µM]	i	i[11.4 µM]	i
COc1nc2c(C)cccc2cc1-c1noc(-c2ccco2)n1	i	i	?	25µM	?
Cc1cc(C)n(-c2ccc(C(=O)Nc3nc4ccccc4s3)cc2)n1	?	i	1.6e-07M	32µM	2.1e-07M
COc1ccc2[nH]cc(CCNc3ccnc(-c4ccccc4C)n3)c2c1	i	i	i	i	i
CC(=O)NO	nt	i	nt	i	nt
CS(=O)(=O)c1ccc2nc(NC(=O)Oc3ccccc3)sc2c1	i	i	8e-08M	i	8.3e-08M
COc1nc(Nc2ccc(-c3nc4ccccc4o3)cc2)nc(N2CCOCC2)n1	32µM	i	2.3e-07M	7.9µM	2.3e-07M
CN=c1oc2ccc(Cl)cc2cc1C(N)=O	i	i	?	25µM	?
CN1CCc2c(sc3ncn4nc(-c5ccccc5O)nc4c23)C1	nt	nt	1.2e-08M	nt	1.5e-08M
